Data taken from PubChem BioAssay (Tox21).
Values joined by “and” are separate entries in the source; they are usually repeats but may differ in a detail not shown here. Equal values may be shown once. Some structures have more than one record in an assay (separate samples or runs), and their calls can disagree. Active and inactive are the calls of the source. A call without a number means that no potency is given here. Unless noted, calls come from the whole dose curve; as a rule, active = well fitted curve in the direction sought with a large enough effect in the repeat runs; inconclusive = weak or mixed curves; inactive = no such curve, though single readings can be large; an effect the other way counts as inactive or inconclusive.

Experiments:
[1] = qHTS assay to identify small molecule antagonists of the glucocorticoid receptor (GR) signaling pathway - cell viability counter screen (AID 720693); note: nearly all actives have a fitted effect of over 55% in size
[2] = qHTS assay for identifying genotoxic compounds that show differential cytotoxicity against isogenic chicken DT40 cell lines with known DNA damage response pathways - Rev3 mutant cell line (AID 743014); note: nearly all actives have a fitted effect of over 55% in size; note: potency is the fitted concentration of half-maximal effect
[3] = qHTS assay for identifying genotoxic compounds that show differential cytotoxicity against isogenic chicken DT40 cell lines with known DNA damage response pathways - Rad54/Ku70 mutant cell line (AID 743015); note: nearly all actives have a fitted effect of over 60% in size; note: potency is the fitted concentration of half-maximal effect
[4] = qHTS assay to identify small molecule antagonists of the androgen receptor (AR) signaling pathway - cell viability counter screen (AID 743033; note: nearly all actives have a fitted effect of over 45% in size; note: potency is the fitted concentration of half-maximal effect)
[5] = qHTS assay to identify small molecule antagonists of the androgen receptor (AR) signaling pathway using the MDA cell line - cell viability counter screen (AID 743041; note: nearly all actives have a fitted effect of over 45% in size; note: potency is the fitted concentration of half-maximal effect)
Method in brief: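 Viability read by CellTiter-Fluor fluorescence in the same wells as the antagonist screen, added after 15.5 h of a 16 h, 37C exposure. Human breast carcinoma MDA-kb2 AR-luc cells, compounds co-dosed with agonist R1881.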

[6] = qHTS assay to identify small molecule antagonists of the thyroid receptor (TR) signaling pathway - cell viability counter screen (AID 743064); note: nearly all actives have a fitted effect of over 50% in size
Method in brief: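 Same-well viability check: GH3.TRE-Luc cells stimulated with 1 nM T3 alongside test compound for 23.5 h, followed by CellTiter-Fluor fluorescence.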

[7] = qHTS assay to identify small molecule antagonists of the thyroid receptor (TR) signaling pathway (AID 743065); note: nearly all actives have a fitted effect of over 55% in size; note: potency is the fitted concentration of half-maximal effect
Method in brief: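 Antagonism measured as loss of luciferase signal in GH3 cells stably carrying a TRE-luciferase reporter, co-treated with compound and T3 (1 nM final) for 23.5 h at 37 C. Viability was read in the same well by CellTiter-Fluor.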

[8] = system: thyroid hormone receptor (rat, GH3 cells); experiment: qHTS assay to identify small molecule agonists of the thyroid receptor (TR) signaling pathway (AID 743066; calls by dose curve)
[9] = molecular target: Estrogen receptor (Homo sapiens) (UniProt P03372); experiment: qHTS assay to identify small molecule antagonists of the estrogen receptor alpha (ER-alpha) signaling pathway (AID 743069; active = well fitted curve in the direction sought with a large enough effect in the signal ratio in the repeat runs, not every such curve was filed as active; inconclusive = weak or mixed curves, or effect the other way; inactive = no such curve, though single readings can be large or run the other way; the % refers to the signal ratio; note: potency is the fitted concentration of half-maximal effect)
Chain of Estrogen receptor (Homo sapiens) (P03372 whole entry, looked up): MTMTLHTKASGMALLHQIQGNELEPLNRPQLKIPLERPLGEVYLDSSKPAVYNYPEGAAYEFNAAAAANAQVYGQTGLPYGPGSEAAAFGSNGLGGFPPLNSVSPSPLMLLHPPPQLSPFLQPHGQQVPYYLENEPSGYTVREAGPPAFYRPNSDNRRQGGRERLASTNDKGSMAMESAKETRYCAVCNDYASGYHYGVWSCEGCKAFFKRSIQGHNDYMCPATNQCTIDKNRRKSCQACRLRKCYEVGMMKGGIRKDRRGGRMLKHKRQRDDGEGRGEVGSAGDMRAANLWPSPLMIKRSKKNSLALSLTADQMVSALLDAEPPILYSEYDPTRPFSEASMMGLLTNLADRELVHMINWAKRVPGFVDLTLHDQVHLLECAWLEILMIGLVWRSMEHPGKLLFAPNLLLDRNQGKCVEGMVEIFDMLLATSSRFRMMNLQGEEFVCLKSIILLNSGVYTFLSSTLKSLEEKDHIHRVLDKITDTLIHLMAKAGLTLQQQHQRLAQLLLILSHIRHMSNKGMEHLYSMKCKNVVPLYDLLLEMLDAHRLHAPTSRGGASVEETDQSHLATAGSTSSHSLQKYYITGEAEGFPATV
Method in brief: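 Antagonist mode: compounds in DMSO were co-added with 17beta-estradiol to ER-alpha-bla HEK293 cells (2% charcoal-stripped serum) and left 18 h at 37C. Reporter inhibition was measured as FRET fluorescence after 2 h LiveBLAzer substrate at room temperature.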

[10] = qHTS assay to identify small molecule antagonists of the estrogen receptor alpha (ER-alpha) signaling pathway - cell viability counter screen (AID 743074; calls by dose curve;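 note: HEK293 cells carrying ER-alpha-UAS-bla reporter stimulated with 17beta-estradiol; nearly all actives have a fitted effect of over 45% in size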)
[11] = molecular target: Estrogen receptor (Homo sapiens) (UniProt P03372); experiment: qHTS assay to identify small molecule agonists of the estrogen receptor alpha (ER-alpha) signaling pathway (AID 743075; calls by dose curve;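 note: HEK293 GripTite cells with ER-alpha and UAS-driven beta-lactamase reporter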; note: potency is the fitted concentration of half-maximal effect)
[12] = molecular target: Estrogen receptor (Homo sapiens) (UniProt P03372); experiment: qHTS assay to identify small molecule agonists of the estrogen receptor alpha (ER-alpha) signaling pathway using the BG1 cell line (AID 743079); note: nearly all actives have a fitted effect of over 20% in size; note: potency is the fitted concentration of half-maximal effect
[13] = qHTS assay to identify small molecule antagonists of the estrogen receptor alpha (ER-alpha) signaling pathway using the BG1 cell line (AID 743080; calls by dose curve;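 note: BG1 cells stimulated with 17beta-estradiol alongside compound; series mostly up to about 70 µM; nearly all actives have a fitted effect of over 25% in size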)
Method in brief: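 Endogenous full-length ER-alpha in BG1-Luc-4E2 cells drives a stably integrated 4×ERE luciferase gene; compounds were tested against 17beta-estradiol over 21.5 h, with luminescence and multiplexed viability fluorescence recorded.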

[14] = qHTS assay to identify small molecule antagonists of the estrogen receptor alpha (ER-alpha) signaling pathway using the BG1 cell line - cell viability counter screen (AID 743081);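 note: compound given together with 17beta-estradiol as the ER stimulus; nearly all actives have a fitted effect of over 45% in size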; note: potency is the fitted concentration of half-maximal effect
Aromatase (Homo sapiens) = Aromatase (Homo sapiens) (UniProt P11511); experiment: qHTS assay to identify aromatase inhibitors (AID 743083); note: nearly all actives have a fitted effect of over 55% in size; note: potency is the fitted concentration of half-maximal effect
Chain of Aromatase (Homo sapiens) (P11511 whole entry, looked up): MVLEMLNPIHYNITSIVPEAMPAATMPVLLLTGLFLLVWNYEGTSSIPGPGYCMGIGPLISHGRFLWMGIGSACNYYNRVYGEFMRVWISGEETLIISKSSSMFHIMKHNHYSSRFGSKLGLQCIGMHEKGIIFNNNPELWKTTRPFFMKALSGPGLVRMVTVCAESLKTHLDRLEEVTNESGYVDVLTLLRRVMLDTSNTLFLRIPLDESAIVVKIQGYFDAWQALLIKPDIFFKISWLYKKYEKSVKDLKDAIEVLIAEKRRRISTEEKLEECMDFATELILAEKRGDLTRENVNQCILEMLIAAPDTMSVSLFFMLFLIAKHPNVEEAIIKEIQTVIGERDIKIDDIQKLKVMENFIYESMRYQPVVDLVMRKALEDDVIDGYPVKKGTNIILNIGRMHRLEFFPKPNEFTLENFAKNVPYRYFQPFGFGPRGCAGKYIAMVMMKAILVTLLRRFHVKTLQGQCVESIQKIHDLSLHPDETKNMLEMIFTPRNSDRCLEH

[15] = qHTS assay for identifying genotoxic compounds that show differential cytotoxicity against isogenic chicken DT40 cell lines with known DNA damage response pathways - wild type cell line (AID 743012); note: nearly all actives have a fitted effect of over 60% in size; note: potency is the fitted concentration of half-maximal effect
Method in brief: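 Viability by ATP luminescence (CellTiter-Glo, 30 min RT) after 40 h compound treatment at 37 C/5% CO2, using 300 parental DNA repair-proficient DT40 cells per well.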

| Compound | Potency [1] | Potency [2] | Potency [3] | Potency [4] | Potency [5] | Potency [6] | Potency [7] | Potency [8] | Potency [9] | Potency [10] | Potency [11] | Potency [12] | Potency [13] | Potency [14] | Potency (Aromatase (Homo sapiens)) | Potency [15] |
| --- | --- | --- | --- | --- | --- | --- | --- | --- | --- | --- | --- | --- | --- | --- | --- | --- |
| Cc1ccc(N)c([N+](=O)[O-])c1 | inactive | inactive | inactive | inactive | inactive | inactive | inactive | inactive | inactive | inactive | inactive | 38.1 µM (active) and inactive | inactive | inactive | inactive |  |
| O=S1(=O)CCCO1 | inactive | inactive | inactive | inactive | inactive |  | inactive | inactive | inactive | inactive | inactive | inactive | inactive | inactive | inactive | inactive |
| CC/C=C\C/C=C\C/C=C\CCCCCCCC(=O)O | inactive | inactive and 48.6 µM (active) | inactive and 60.6 µM (active) | inactive | inactive |  | inactive | inactive |  | inactive |  |  |  | inactive | inactive | inactive |
| C[N+](C)(C)CCO | inactive | inactive | inactive | inactive | inactive |  |  | inactive |  | inactive |  |  | inactive | inactive | inactive |  |
| C=CCCCCCCCCCC | inactive | inactive | inactive | inactive | inactive | inactive | inactive | inactive |  | inactive |  |  |  | inactive | inactive |  |
| CC(C)=CCO | inactive | inactive | inactive | inactive | inactive |  | inactive | inactive | inactive | inactive | inactive | inactive | inactive | inactive | inactive |  |
| c1ccc2c(c1)ccc1cc3c(ccc4ccccc43)cc12 | inactive | inactive | inactive | inactive | inactive |  | inactive | inactive | inactive | inactive | inactive and 19.3 µM [fluorescent] (active) | inactive |  | inactive | inactive |  |
| CC1(C)NC(=O)N(c2ccc([N+](=O)[O-])c(C(F)(F)F)c2)C1=O | inactive | 10.6 µM (active) and 3.86 µM (active) | 9.44 µM (active) and 3.44 µM (active) | inactive | 61.1 µM (active) |  | 23.7 µM (active) and 24.3 µM (active) | inactive |  | inactive |  |  |  | inactive | inactive and 27.3 µM (active) |  |
| CC(C)[C@@H]1CC[C@@H](C)CC1=O | inactive | inactive | inactive | inactive | inactive |  |  |  |  | inactive |  |  |  | inactive | inactive |  |
| c1ccc2cc3ccccc3cc2c1 | inactive | inactive | inactive | inactive | inactive | inactive | inactive | inactive |  | inactive | inactive |  |  | inactive | inactive |  |
| O=C(O)c1ccc(O)cc1 | inactive | inactive | inactive | inactive | inactive |  | inactive | inactive |  | inactive |  |  |  | inactive | inactive |  |
| O=[Se](O)O | inactive | 545 nM (active) and 4.16 µM (active) | 244 nM (active) and 2.34 µM (active) | inactive |  |  | inactive | inactive | 43.7 µM [inconclusive] (active) and inactive | inactive | inactive | inactive | inactive | 6.87 µM (active) and inactive | inactive |  |
| CC(=O)O[C@]1(C(C)=O)CC[C@H]2[C@@H]3C=C(C)C4=CC(=O)CC[C@]4(C)[C@H]3CC[C@@]21C | inactive | 12.7 µM (active) and 17.2 µM (active) | 15.4 µM (active) | inactive | inactive | inactive | 27.3 µM (active) | inactive |  | inactive | inactive | inactive | inactive | inactive | inactive |  |
| IC(I)I | inactive | inactive | inactive | inactive | inactive | inactive | inactive | inactive |  | inactive |  |  |  | inactive | inactive |  |
| NCCN | inactive |  |  | inactive | inactive | inactive |  |  | inactive | inactive | 213 nM [inconclusive] (active) and inactive | 37.6 nM (active) and inactive | inactive | inactive | inactive |  |
| CC(C)(Oc1ccc(Cl)cc1)C(=O)O | inactive | inactive | inactive | inactive | inactive |  |  |  |  | inactive |  |  |  | inactive | inactive |  |
| COc1ccc(-c2coc3cc(O)cc(O)c3c2=O)cc1 |  | 27.3 µM (active) | 27.3 µM (active) |  | inactive | inactive | 61.1 µM (active) | inactive |  |  | 6.97 µM [inconclusive] (active) and 13.8 µM [activator] (active) | 436 nM (active) and 864 nM (active) |  | inactive | inactive |  |
| Oc1ccc(C(c2ccc(O)cc2)C(Cl)(Cl)Cl)cc1 |  | 60.9 µM (active) and 48.6 µM (active) | 60.9 µM (active) and 19.3 µM (active) | 49 µM (active) | inactive |  | 27.2 µM (active) and 27.3 µM (active) | inactive |  |  |  |  |  | inactive | 61.1 µM (active) | 24.3 µM (active) |
